Assay outcomes deposited in PubChem BioAssay by National Center for Advancing Translational Sciences (NCATS).
Pf Dd2 growth: qHTS Primary assay for Inhibitors of Plasmodium falciparum Dd2 growth in vitro. AID 1347417, 2020. Potency, µM (highest dose often 28.9 µM), inactives show at the top dose activity, negative = inhibition, actives largely listed as inhibitors. hit rate 4.3% among 120,000. P. falciparum Dd2 growth, SYBR Green, 72 h; active = well fitted inhibition curve with a large enough effect;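 also: plate controls were DMSO vehicle for no effect and reference drug for full effect; nearly all actives have a fitted effect of over 65% in size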
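Infected erythrocytes (Dd2, 0.3% parasitemia, 2.5% hematocrit final) are added to compound in RPMI-1640/Albumax II medium, grown 72 h at 37C in low oxygen, then lysed with saponin/Triton-X containing SYBR Green and read by fluorescence.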
* hit, by the source's call; i = inactive; [ ] = another dose, or the depositor's remark. The entries come from a sample that favours hits as a whole. Potency is read from the fitted curve at half-maximal effect.

SMILES	Pf Dd2 growth
COc1cccc(NC(=O)c2c(C)nn(-c3cccc(C)c3)c2-n2cccc2)c1	-20%
CC(NC(=O)c1ccc2cccc(F)c2n1)c1ccccc1-n1cccn1 (stereo not given)	-19%
Cc1oc2c(c1C(=O)N1CCN(c3ccccc3)CC1)CN(Cc1ccc(F)cc1)CC2	11µM*
Cc1cc(C[C@@H]2COC[C@@H]2NC(=O)CCc2nc(-c3ccco3)no2)on1	-5%
CN(C)c1ccc(NC(=O)Cn2c(SCc3ccc(F)cc3)nc3ccncc32)cc1	i
CC(=O)NCc1ccc(-c2cc(NC3CCCC3)nc3[nH]ccc23)nc1	-24%
Cc1cnn(Cc2c(C(=O)N3C[C@@H](C(N)=O)[C@H](c4nc(C)no4)C3)noc2C)c1	6%
COc1cccc(NC(=O)Nc2cc(-c3cn4cccnc4n3)ccc2C)c1	i
CN1Cc2nc(Nc3ccc(C(F)(F)F)cc3)ccc2OCC1=O	i
CCCCOCCCNC(=O)c1c(C)noc1-c1ccc(OC(F)(F)F)cc1	i
COc1ccc(S(=O)(=O)N2CCC(c3nnc(-c4ccccc4C)o3)CC2)c(OC)c1	-12%
CCCCn1c(SCC(=O)NCc2ccc(C)cc2)nc2c(sc3ccccc32)c1=O	46%
O=C1CCCN1C1CCN([S+](=O)([O-])c2cccs2)CC1	17%[44.1 µM]
CCCOc1ccc(CNC(=O)C(C)C2CCOCC2)cc1 (stereo not given)	13%
CCOC(=O)c1c(C)oc2ncnc(Nc3ccc(CC)cc3)c12	i
Cc1noc(-c2cn(C3CCN(C(=O)COc4ccccc4)CC3)nn2)n1	i
O=C(Nc1ccccc1)Nc1ccc([C@H]2OCC(=O)N(Cc3ccccc3)[C@@H]2CO)cc1	i
Cc1nn2c(c1-c1ccccc1C(C)C)N(Cc1cccc(C(=O)O)c1)CCC2	4.5µM*
N#Cc1ccc(C(=O)N2C[C@@H](Oc3ccccc3)C[C@H]2C(=O)NC2CC2)cc1	18%
CCN(CC)c1cc(C)c2cc(NC(=O)c3ccc(F)cc3Cl)ccc2n1	i
COc1ccc(S(=O)(=O)N2CCC3(CC2)CC(CC(=O)NC2CC2)CCO3)cc1 (stereo not given)	6.3µM*
CCc1nc2c(c(-c3ccc(OC)cc3)n1)CN([S+](=O)([O-])c1cccc(OC)c1)CC2	-24%
COC(=O)[C@H](Cc1ccc(OC)cc1)NC(=O)[C@H]1CN(C(=O)Nc2ccccc2)CCN1C(=O)C1CCCCC1	i
COc1ccc(-c2ccc3c(c2)C(=O)N2CCN(C(=O)C4CCCCC4)C[C@@H]2C(=O)N3)cc1	i
C=CCNC(=O)C[C@@H]1CCN(S(=O)(=O)c2ccccc2)C[C@@H]1CC	11%[44.1 µM]
SMILES	Pf Dd2 growth
Cc1cc2nc3n(c(=O)c2n1CC(=O)N1CCN(c2ccccc2)CC1)CCCCC3	i
O=C(NC1CCCCCC1)c1ccc(N2CC3CC(C2)[C@H]2CCCC(=O)N2C3)nc1 (stereo not given in full)	-4%
O=C(c1ccc(Br)o1)N1CCC(n2cnnc2C2CC2)CC1	-13%
Cc1nn2c(c1-c1ccccc1C(C)C)N(C(=O)Cc1ccc(O)cc1)CCC2	i
Cc1ccc(OCc2nc(C3CCCCN3C(=O)c3cc(F)ccc3F)no2)cc1 (stereo not given)	i
Cc1ccc(F)cc1S(=O)(=O)N(C)CC1CCOCC1	14%
Cc1cc(C(=O)N2CCOCC2)c2c(C3CCCN3)noc2n1 (stereo not given)	9%
c1cnc(N2CCOCC2)c(OC2CCNC2)n1 (stereo not given)	1.4µM*
CC(C)NC(=O)Nc1ccc2c(c1)N(C)C(=O)c1ccccc1S2	4%
COc1cccc(C2C=C(c3ccccc3)Nc3c(C(=O)Nc4ccccc4)cnn32)c1OC (stereo not given)	0%
COCCn1cnc2ccc(-c3ccc(F)cc3OC)nc2c1=O	i
O=C1NCc2ccccc2CC12CCN(Cc1ccc(Cl)cc1)C2 (stereo not given)	-6%
Cc1nnc(CN2CCN(C)C3(CCC(=O)N(CC(=O)O)CC3)C2)o1 (stereo not given)	-8%
COc1ccccc1-c1nnc2n1C(C(=O)NC(C)C)CC2 (stereo not given)	-9%
O=C(C1COc2ccccc2O1)N(Cc1cccnc1)c1nc2ccc(F)cc2s1 (stereo not given)	i
CCOc1ccccc1NC(=O)c1c(NC(=O)c2ccccc2)sc2c1CCCC2	i
CC(=O)NCC1(COc2cccnc2)C[C@@H](O)[C@@H](O)C1 (stereo not given in full)	37%[44.1 µM]
CC(=O)NCC(=O)N1Cc2ccccc2CC2(CCN(Cc3ccccc3)C2)C1 (stereo not given)	-18%
CCN1c2cc(C(=O)Nc3ccc(OC)c(Cl)c3)ccc2C(=O)N2CCCCCC21 (stereo not given)	i
Cc1nc(C)c(C(=O)N2CCCC2c2nc(CCOCC3CC3)no2)s1 (stereo not given)	-29%
COc1ccc(NC(=O)N[C@@H]2C=C[C@@H](c3c(C)nn(-c4ccc(C(C)C)cc4)c3C)C2)cc1	11µM*
N#Cc1ccc(C(=O)NC2CCN(c3cc(-c4ccc(Cl)cc4)[nH]n3)CC2)cc1	i
COc1cc(C2c3c(oc4ccc(C)cc4c3=O)C(=O)N2Cc2ccccc2)ccc1O (stereo not given)	-23%
CC(=O)c1cc(CN2CCC(CO)(Cc3ccccc3Cl)CC2)cs1	-11%
CCCCc1cc(C[C@@H]2C[C@H](NC(=O)N3CCOCC3)C2(C)C)no1	-27%[44.1 µM]
SMILES	Pf Dd2 growth
CNC(=O)c1cc(-c2cccnc2)cc2c1OCCN2Cc1cccnc1	i
CN1CCCC1c1nc(C2CN(S(=O)(=O)Cc3ccccc3F)C2)no1 (stereo not given)	3%
Cc1ccc(CN2CCc3nc(N4CCOCC4)[nH]c(=O)c3CC2)cc1C	i[5.79 µM]
Cc1ccccc1-c1cc(O)c2c(c1)CN(Cc1ccoc1)CCO2	11µM*
N#Cc1ccccc1CN1CC[C@@H]2C(=O)NCCCCCCN(Cc3ccncc3)[C@@H]2C1	-47%
CCc1ccc(N2CC(c3noc(-c4ccc(OC)nc4)n3)CC2=O)cc1 (stereo not given)	37%
COc1cc(=O)n2c(c1C(=O)Nc1ccc(F)cc1Cl)CCCC2	32%
COc1cccc(C(=O)NC2CCN(c3cc(-c4ccccc4)[nH]n3)C2)c1 (stereo not given)	i
CC(C)c1ccc(OCC(=O)c2ccc3c(c2)N(CCCC(=O)N2CCOCC2)C(=O)CO3)cc1	13µM*
CCOc1ccccc1CN1CCn2c(nnc2[C@@H]2C[C@@H](O)CN2C)C1	-9%
O=C(CN1CCCCCCC1)N1CCn2cncc2C1	-4%
Cc1ccsc1CN(C)C1CCc2nn(CC3CC3)c(=O)n2CC1 (stereo not given)	14%
CNc1cc(C2CC(NC(=O)COc3ccc(Cl)cc3C)C2)nc(N)n1 (stereo not given)	7.9µM*
O=C1CCN(C(=O)CC(c2ccccc2)c2ccc3c(c2)OCO3)CCN1 (stereo not given)	-2%
COCc1cn(C[C@H]2C[C@@H](NC(=O)C3CCOCC3)[C@H](O)[C@@H]2O)nn1	25%[44.1 µM]
COc1ccc(C(=O)N2CCOC[C@H](Oc3cccnc3)C2)cc1	20%[44.1 µM]
COc1ccc(NC(=O)Cn2cc(S(=O)(=O)N3CCN(c4ccccc4F)CC3)c3ccccc3c2=O)cc1Cl	13µM*
CCNC(=O)Nc1ccc2c(c1)CN(Cc1ccccc1OC)C(=O)C(C)O2 (stereo not given)	i
Cc1cccc(Cn2cc(S(=O)(=O)c3ccccc3)c(=O)c3cc(F)c(N4CCOCC4)cc32)c1	8.9µM*
CNC(=O)c1ccc(CN2CCCC(CCc3ccccc3C(F)(F)F)C2)o1 (stereo not given)	7.9µM*
COc1ccc(-c2cc(OC(=O)c3ccc(F)cc3)c3c(C)oc(C)c3c(=O)c2)cc1OC	10µM*
